SMILES strings stand for the structures. Results filed as inconclusive are left out. Unmarked numbers belong to inactive results. Active and inactive are the calls of the source. Calls come from the whole dose curve; as a rule, active = well fitted inhibition curve with a large enough effect; inconclusive = small, poorly fitted or top-dose-only effect; inactive = flat fitted curve, though single readings scatter. Where a SMILES comes first, the peptide text is derived from it. The star is where a group is joined. βNA = c1ccc2cc(N*)ccc2c1; Cbz = O=C(OCc1ccccc1)*
% is set by controls: 0 for no effect and ±100 for the full control effect.

The subject of the experiment is KB-3-1. The experiment is described as follows: Cytotoxic Profiling of Annotated Libraries Using Quantitative High-Throughput Screening (AID 1296008). Note: nearly all actives have a fitted effect of over 60% in size. Conditions: Five cell lines viability, CellTiter-Glo ATP luminescence, 48-72 h; max response: stronger effect = lower value. A digest of the protocol: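 Cells exposed to compounds for 48 or 72 hr at 37 degrees Celsius. Viability read as ATP-coupled luminescence with CellTiter-Glo after 10 min at room temperature.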
In general terms: In ATP-based viability assays light output follows the ATP content of the culture.
For `O=C(O)Cc1cn([C@@H]2O[C@H](CO)[C@@H](O)[C@H](O)[C@H]2O[C@@H]2O[C@H](CO)[C@@H](O)[C@H](O)[C@H]2O)c2ccccc12`, the max response was 4.7%. For `C=C1CC[C@@]2(OC1)O[C@H]1CC3[C@@H]4CC=C5C[C@@H](O)C[C@@H](O[C@@H]6OC[C@H](O)[C@H](O)[C@H]6O[C@@H]6O[C@@H](C)[C@H](O)[C@@H](O)[C@H]6O)[C@]5(C)C4CC[C@]3(C)[C@H]1[C@@H]2C` (some centres undefined), the outcome was inactive. `CC(C)CC(NC(=O)OCc1ccccc1)C(=O)NC(CC(C)C)C(=O)NC(CCC(=O)O)C(=O)Nc1ccc2ccccc2c1` (stereo not drawn) (Cbz-Leu-Leu-Glu-βNA; configuration not given here): the result was inactive. With `OC[C@@]1(O)CO[C@H](OC[C@H]2O[C@@H](OC(CCCCc3ccc(O)cc3)CCc3ccc(O)cc3)[C@H](O)[C@@H](O)[C@@H]2O)[C@@H]1O` (some centres undefined), the max response was 9.32%. On to `Nc1ccc(-n2nc(C(F)(F)F)cc2C(F)(F)F)cc1`, for which the max response is 7.09%.

Take `C/C(=C\C(=O)C[C@@]12C(=O)O[C@]3(C)CC[C@H]1C[C@H]23)C(N)=O`: the compound was classed as inactive. Turning to `Nc1ncnc2c1C(=O)N(c1ccc(C3CCC(CC(=O)O)CC3)cc1)CCO2` (centres undefined), the result was inactive. In the case of `COC1OC(=O)C2=C1C1(C)CCCC(C)(C)C1CC2O` (centres undefined), the compound was called inactive. Still for that read-out and setting: the entry for `C=C(CC/C=C(\C)C(=O)O)C1(O)CC=C(C)CC1` (centres undefined) is “inactive”. Consider `CC(C)Oc1ccc(-c2nc(-c3cccc4c3CCC4NCCC(=O)O)no2)cc1C#N` (centres undefined), for which the max response is 8.29%. On the same count and under the same terms, the figure for `C=C1CC[C@@]2(OC1)O[C@H]1CC3[C@@H]4CC=C5C[C@H](O[C@H]6OC[C@@H](O)C(O)[C@@H]6O[C@@H]6O[C@@H](C)[C@H](O)[C@@H](O[C@@H]7O[C@H](CO)[C@@H](O)[C@H](O)[C@H]7O)[C@H]6O)C[C@@H](O)[C@]5(C)C4CC[C@]3(C)[C@H]1[C@@H]2C` (some centres undefined) is -1.49%. Consider `CC(C)c1cc2c(c(O)c1O)[C@@]13CCCC(C)(C)C1[C@@H](O)[C@@H]2OC3=O` (some centres undefined), for which the max response was 7.44%. As for `COc1cccc(C)c1C(=O)O[C@@H]1C[C@H](O[C@H]2[C@H](O)C[C@H](O[C@@H]3CCC[C@H]4[C@H]3C=C[C@@H]3CCCC/C=C/[C@H]5C=C(C(=O)O)[C@@H](C)C[C@@]56OC(=O)C(=C6O)OC(=O)[C@@]34C)O[C@@H]2C)O[C@H](C)[C@H]1O`, the max response is 6.21%.

As for `CC(=O)OC1C(CO)OC(O[C@H]2[C@H](OC(=O)[C@]34CCC(C)(C)C[C@H]3C3=CCC5[C@@]6(C)CC[C@H](O[C@@H]7O[C@H](C(=O)O)[C@@H](O)[C@H](O[C@@H]8OC[C@@H](O)[C@H](O)[C@H]8O)[C@H]7O[C@@H]7O[C@H](CO)[C@H](O)[C@H](O)[C@H]7O)[C@@](C)(C=O)C6CC[C@@]5(C)[C@]3(C)C[C@H]4O)O[C@H](C)[C@H](OC3OC(C)C(OC4OCC(O)C(O)C4O)C(O)C3O)[C@@H]2O)C(O)C1O` (some centres undefined), the compound was called inactive. As for `CC(C)=CCC/C(C)=C/CO[C@@H]1O[C@H](CO[C@@H]2O[C@@H](CO)[C@H](O)[C@H]2O)[C@@H](O)[C@H](O)[C@H]1O`, the compound was classed as inactive. Turning to `O=C(c1ccc(Cl)c([N+](=O)[O-])c1)N1CCN(c2ccccc2F)CC1`, the call was inactive.

With `COc1cc(O)c2c(c1Cl)CC(C)OC2=O` (centres undefined), the max response was 3.15%. On to `CCCCNc1nc(N)c2[nH]c(=O)n(Cc3ccc(OCCN(C)C)nc3)c2n1`, for which the result was inactive. Take `CC(O)C(=O)/C=C/C=C/C(=O)OC1C=C2COC(=O)C2(O)C2(C)CCCC(C)(C)C12` (centres undefined): the max response is 4.29%. With `CC1(C)CC[C@]2(C(=O)O)CC[C@]3(C)C(=CCC4[C@@]5(C)CC[C@H](O[C@@H]6O[C@H](C(=O)O)[C@@H](O)[C@H](O[C@@H]7O[C@H](CO)[C@H](O)[C@H](O)[C@H]7O)[C@H]6O[C@@H]6O[C@H](CO)[C@@H](O)[C@H](O)[C@H]6O)C(C)(C)C5CC[C@]43C)[C@@H]2C1` (some centres undefined), the outcome was inactive. Regarding `CC(=O)OC(C)(C)/C=C/C(=O)[C@](C)(O)C1[C@H](O)C[C@@]2(C)[C@@H]3CC=C4[C@@H](C[C@H](O[C@@H]5O[C@H](CO)[C@@H](O)[C@H](O)[C@H]5O)C(=O)C4(C)C)[C@]3(C)C(=O)C[C@]12C` (some centres undefined), the max response was 1.94%. Turning to `CC1=CC(=O)CC(C)(C)[C@@]1(O)/C=C/C(C)O[C@@H]1O[C@H](CO)[C@@H](O)[C@H](O)[C@H]1O` (some centres undefined), the compound was classed as inactive.

Regarding `CC(C)C1NC(=O)C(CC2(O)c3ccccc3N3C(=O)C(Cc4ccccc4)NC32)NC1=O` (centres undefined), the compound was called inactive. Regarding `OC[C@@]1(O)CO[C@H](OC[C@H]2O[C@@H](OC(CCCCc3ccc(O)cc3)CCc3ccc(O)cc3)[C@H](O[C@H]3OC[C@](O)(CO)[C@H]3O)[C@@H](O)[C@@H]2O)[C@@H]1O` (some centres undefined), the max response was 2.31%. With `COC(=O)c1c(CC=C(C)C)c(OC2OC(CO)C(O)C(O)C2O)c2ccccc2c1OC1OC(CO)C(O)C(O)C1O` (centres undefined), the compound was called inactive. `C[C@]1(O)CC[C@@H]2C(C(=O)O)=CO[C@@H](O[C@@H]3O[C@H](COC(=O)/C=C/c4ccc(O)c(O)c4)[C@@H](O)[C@H](O)[C@H]3O)[C@@H]21`: the max response is 9.19%. Consider `CC(C)(O)C1CC=C(C(=O)OC[C@H]2O[C@@H](Oc3cc(C(=O)O)cc(O)c3O)[C@H](O)[C@@H](O)[C@@H]2O)CC1` (some centres undefined), for which the result was inactive. For `COc1cc2c(cc1O)CC(O)(CO)C(CO)C2c1ccc(OC2OC(CO)C(O)C(O)C2O)c(OC)c1` (centres undefined), the compound was called inactive.

Take `O=C(O)CC/C=C\C[C@H]1CO[C@@H](c2ccccc2Cl)O[C@H]1c1ccccc1O`: the max response was 3.23%.

The values above are taken from PubChem BioAssay (NCATS).
